Measurements: PubChem BioAssay (NCATS)
Results filed as inconclusive are left out. The source made the active and inactive calls. Calls follow the shape of the dose curve; as a rule, active = well fitted curve in the direction sought with a large enough effect; inconclusive = small, poorly fitted or top-dose-only effect, or another doubt; inactive = no such curve, though single readings can be large; an effect the other way counts as inactive or inconclusive.

Tests used:
[1] = qHTS assay to identify small molecule inhibitors of chordoma cells - UCH-1 (AID 1259355); also: nearly all actives have a fitted effect of over 55% in size
Procedure, shortened: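 Screening used approved and investigational drugs in 15-point titration against 800 seeded cells per well. A fixed combination of auranofin with camptothecin, doxorubicin, rubitecan and topotecan followed compound addition, and growth was scored by CellTiter-Glo after 48hr.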

[2] = P-glycoprotein substrates identified in KB-8-5-11 adenocarcinoma cell line, qHTS therapeutic library screen (AID 1346987); conditions: outcome: dose series up to 44.5 µM unless noted; also: nearly all actives have a fitted effect of over 65% in size; also: potency is read from the fitted curve at half-maximal effect
Procedure, shortened: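 Compounds are pinned in dose-response onto KB-8-5-11 cells (500 cells/well, colchicine-free medium) and left 72 h at 37 degree C. CellTiter-Glo luminescence then yields AC50 values.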

[3] = qHTS assay to identify small molecule inhibitors of chordoma cells - UCH-2 (AID 1259356); also: series mostly up to about 46 µM
[4] = NS1 protein of Zika virus - qHTS assay to identify small molecule inhibitors in human HEK 293 cells (AID 1347053); also: series mostly up to about 46 µM; nearly all actives have a fitted effect of over 55% in size
Procedure, shortened: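 Read-out is a two-antibody TR-FRET for ZIKV NS1, normalized between uninfected cells and infected cells. Compound added 1 h before MR766 infection at MOI 0.5; human HEK 293 cells incubated 24 h, 37 C.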

[5] = qHTS of pediatric cancer cell lines to identify multiple opportunities for drug repurposing: Primary screen for TC32 cells (AID 1347089); also: nearly all actives have a fitted effect of over 60% in size
Procedure, shortened: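 Luminescent CellTiter-Glo read-out of metabolically active TC32 cells after 48 h compound exposure. Primary: MIPE 11-point, 0.78 nM–46 µM; NPC 8-point, 0.59 nM–46 µM. Confirmatory: 11-point dilutions.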

[6] = qHTS of pediatric cancer cell lines to identify multiple opportunities for drug repurposing: Primary screen for DAOY cells (AID 1347090); also: series mostly up to about 46 µM; nearly all actives have a fitted effect of over 55% in size
Procedure, shortened: (§1)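 Viability measured as metabolically active cells via CellTiter-Glo luminescence following 48 hours of compound exposure, 11-point dilutions in confirmatory testing. 500-1,000 cells/well plated 5 hours before dosing; controls were DMSO and 2.3 µM bortezomib.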

[7] = qHTS of pediatric cancer cell lines to identify multiple opportunities for drug repurposing: Primary screen for SJ-GBM2 cells (AID 1347091)
Procedure, shortened: as §1

[8] = qHTS of pediatric cancer cell lines to identify multiple opportunities for drug repurposing: Primary screen for A673 cells (AID 1347092); also: nearly all actives have a fitted effect of over 45% in size; also: potency is read from the fitted curve at half-maximal effect
Procedure, shortened: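 A673 cells (500-1,000 cells/well in growth media) were pre-incubated 5 h at 37 degrees C, then exposed to compounds for 48 h. Viability was read as CellTiter-Glo luminescence; concentration-response curves came directly from the primary screen.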

[9] = qHTS of pediatric cancer cell lines to identify multiple opportunities for drug repurposing: Primary screen for SK-N-MC cells (AID 1347093); also: series mostly up to about 46 µM
Procedure, shortened: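 Metabolically active cells were quantified by ATP-dependent luminescence (CellTiter-Glo, 15 min at room temperature) following 48 h treatment. Cells had been plated at 500-1,000 per well and settled for 5 h beforehand.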

[10] = qHTS of pediatric cancer cell lines to identify multiple opportunities for drug repurposing: Primary screen for BT-37 cells (AID 1347094); also: series mostly up to about 57 µM
Procedure, shortened: (§2)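 Plated cells (500-1,000 per well, growth media) were allowed to settle for 5 hours, treated with compound dilutions for 48 hours, then lysed with CellTiter-Glo for 15 min at room temperature before luminescence reading.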

[11] = qHTS of pediatric cancer cell lines to identify multiple opportunities for drug repurposing: Primary screen for NB-EBc1 cells (AID 1347095)
Procedure, shortened: as §2

[12] = qHTS of pediatric cancer cell lines to identify multiple opportunities for drug repurposing: Primary screen for U-2 OS cells (AID 1347096); also: nearly all actives have a fitted effect of over 50% in size
Procedure, shortened: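 Viability after 48 h compound treatment at 37C, 500-1,000 cells/well, read as ATP luminescence with CellTiter-Glo. Primary screens used 11-point (MIPE, 0.78 nM-46 µM) or 8-point (NPC, 0.59 nM-46 µM) final concentrations; follow-up screens used 11-point dilutions.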

[13] = qHTS of pediatric cancer cell lines to identify multiple opportunities for drug repurposing: Primary screen for Saos-2 cells (AID 1347097); also: nearly all actives have a fitted effect of over 40% in size; also: potency is read from the fitted curve at half-maximal effect
Procedure, shortened: as §2

[14] = qHTS of pediatric cancer cell lines to identify multiple opportunities for drug repurposing: Primary screen for NB1643 cells (AID 1347099); also: nearly all actives have a fitted effect of over 50% in size
Procedure, shortened: as §2

[15] = qHTS of pediatric cancer cell lines to identify multiple opportunities for drug repurposing: Primary screen for SK-N-SH cells (AID 1347098);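 also: DMSO served as neutral control and bortezomib at 2.3 µM as positive control; nearly all actives have a fitted effect of over 65% in size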
Procedure, shortened: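 Cells (500-1,000/well) rested 5 h, then received compounds for 48 h; metabolically active cells were measured by CellTiter-Glo luminescence. Final concentrations spanned up to 46 µM (MIPE, 11-point) or 0.59 nM-46 µM (NPC, 8-point) in primary screens, 11-point in follow-ups.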

Measured: Potency

CN1C(=O)C[C@@H](C(=O)N[C@@H](Cc2cnc[nH]2)C(=O)N2CCC[C@H]2C(N)=O)NC1=O
inactive: [1] | [2]

C[C@]12CC[C@@H]3c4ccc(OC(=O)c5ccccc5)cc4CC[C@H]3[C@@H]1CC[C@@H]2O
inactive: [1]
active: [2] 4.61 µM

O=C(OCc1ccccc1)c1ccc(O)cc1
not listed: [15]
inactive: all other assays above

CC(C)CCC[C@@H](C)[C@H]1CC[C@H]2[C@@H]3CC[C@@H]4C[C@H](O)CC[C@]4(C)[C@H]3CC[C@]12C
inactive: [1] | [2]

CC(=O)NCCCS(=O)(=O)O
inactive: [1] | [2]

Nc1ccc(N=Nc2ccccc2)c(N)n1
not listed: [15]
inactive: all other assays above

O=C(O)[C@@H]1C[C@H](CP(=O)(O)O)CCN1
inactive: [1] | [2]

CC(=O)Oc1cccc2c1C(=O)c1c(OC(C)=O)cc(C(=O)O)cc1C2=O
active: [8] 21.1 µM
not listed: [6] | [9] | [11] | [13] | [14]
inactive: all other assays above

CCOC(=O)Oc1c(OC)cc(C(=O)O[C@@H]2C[C@@H]3CN4CCc5c([nH]c6cc(OC)ccc56)[C@H]4C[C@@H]3[C@H](C(=O)OC)[C@H]2OC)cc1OC
inactive: [1] | [2]

CN[C@@H]1[C@@H](O[C@H]2O[C@H](CO)[C@@H](N)[C@H](O)[C@H]2O)O[C@H]2C[C@@H](N)[C@@H](O[C@H]3[C@H](O)[C@@H](O)[C@H](N)C[C@@H]3N)O[C@@H]2[C@@H]1O
inactive: [1] | [2]

O=P(O)(O)OP(=O)(O)O
inactive: [1] | [2]

O=C1c2ccccc2C(=O)c2c1ccc(O)c2O
active: [13] 23.7 µM
not listed: [2] | [7] | [10]
inactive: all other assays above

COc1ccc2nc(NC(=O)Nc3ccccc3)sc2c1
not listed: [2] | [13]
inactive: all other assays above

COc1ccc(/C=C/C(=O)OCCC(C)C)cc1
inactive: [1] | [2]

C[C@@H]1O[C@@H]1P(=O)(O)O
inactive: [1] | [2]

CC(C)CN(C[C@@H](O)[C@H](Cc1ccccc1)NC(=O)O[C@@H]1CCOC1)S(=O)(=O)c1ccc(N)cc1
inactive: [1] | [2]
